Out of some 360,000 compounds screened, about 11,000 (3.1%) were called active. Not shown: some 4% with an inconclusive outcome. The list comes from a sample in which actives are over-represented; it also holds similar structures and randomly drawn compounds. Values without a mark were called inactive. The call rests on the fitted dose curve; in most records, active means well fitted inhibition curve with a large enough effect; inconclusive means small, poorly fitted or top-dose-only effect; inactive means no such curve, though single readings can be large or run the other way.
target: Schistosoma mansoni thioredoxin glutathione reductase (TGR) (UniProt Q962Y6); assay: qHTS Assay for the Inhibitors of Schistosoma Mansoni Peroxiredoxins; conditions: purified TGR, DTNB reduction, TNB absorbance 405 nm; series mostly up to 114 µM; activity change, negative = inhibition: at the top concentration; further: nearly all actives have a fitted effect of over 60% in size
Procedure, shortened: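 TGR 20 nM + NADPH 100 uM (dispensed conc.), cpd preinc 15 min RT; start with NADPH (500 uM addition) then DTNB (15 mM addition). Kinetic TNB absorbance, 405 nm filter. Four-parameter Hill fit across titration.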
On the % scale 0 is the no-effect control and ±100 the full control effect; potency means the concentration at half of the fitted maximal effect.

| Compound | activity change, negative = inhibition | Potency |
| --- | --- | --- |
| COc1cccc(NC(=O)c2csnn2)c1 | -7.81% |  |
| Cc1ccc(C(=O)N2c3ncnn3C3(CCCCC3)[C@@H]3CCCC[C@@H]32)cc1 | -0.658% |  |
| Cc1ccc(CNC(=O)CCS(=O)(=O)c2ccc3c(c2)CC(C)N3C(=O)C2CC2)o1 (centres undefined) |  | 44.7 µM (active) |
| CCCS(=O)(=O)N1CCC(n2c(C(F)(F)F)nc3cccnc32)CC1 | -6.19% |  |
| COC(=O)c1ccc(OC)c(Cn2c(=O)n(Cc3ccccc3)c(=O)c3c2c2cc(OC)ccc2n3C)c1 | -8.64% |  |
| CC(C)CC(NS(=O)(=O)c1ccc2c(c1)oc(=O)n2C)C(=O)NCc1ccccc1Cl (centres undefined) | -2.66% |  |
| CCCc1nn2c(=O)cc(COC(=O)c3ccc(NC(=O)COc4ccc(F)cc4)cc3)nc2s1 | 2.97% |  |
| COc1ccc(N2CCN(S(=O)(=O)c3ccc4c(c3)NC(=O)C(C)C(=O)N4)CC2)cc1 (centres undefined) | -0.727% |  |
| O=S(=O)(c1ccccc1)c1nc(Cc2ccccc2)oc1N1CCOCC1 |  | 2 µM (active) |
| Cc1nnc(SCC2=C(C(=O)O)N3C(=O)C(NC(=O)Cn4nc(C)c(Cl)c4C)C3SC2)s1 (centres undefined) |  | 10 µM (active) |
| COc1ccc(S(=O)(=O)NCC(c2ccc(N(C)C)cc2)N2CCCC2)cc1 (centres undefined) | -1.69% |  |
| Cc1ccc(NC(=O)C2CCCN2C(=O)OCc2ccccc2)cc1C (centres undefined) | -10.2% |  |
| COCCN1C(=O)C(=O)/C(=C(/O)c2ccc(S(=O)(=O)N3CCOCC3)cc2)C1c1ccc(O)c(OC)c1 (centres undefined) | -15.2% |  |
| COC(=O)NNC1=CC(=O)CC(C)(C)C1 | -7.66% |  |
| O=C(Nc1ncc2c(n1)CC(c1ccco1)CC2=O)c1ccc(Cl)cc1 (centres undefined) |  | 44.7 µM (active) |
| Cc1cc(Cl)ccc1OCC(=O)N(Cc1ccc(N(C)C)cc1)C1CCS(=O)(=O)C1 (centres undefined) | -3.15% |  |
| CC1(C)CC(=O)C/C(=N\NC(=O)c2cccs2)C1 | -31.1% |  |
| O=C(O)CN(Cc1ccco1)S(=O)(=O)c1ccccc1 | -3.68% [at 11.4 µM] |  |
| COCCN1C(=O)C(=O)/C(=C(/O)c2ccc(S(=O)(=O)N3CCOCC3)cc2)C1c1ccc(OC)c(OC)c1 (centres undefined) | -3.05% |  |
| CCC(=O)Nc1cccc(-c2nc3cc(C)ccc3o2)c1 | 11% |  |
| O=C(/C=C/c1ccc(F)cc1)NC(=S)NNC(=O)c1cccnc1 | -1.91% |  |
| CCCCn1c(=O)c2oc3ccccc3c2n(CC(=O)Nc2ccccc2OC)c1=O | 9.58% |  |
| CC1CC(C)CN(C(=O)CSc2ccsc2[N+](=O)[O-])C1 (centres undefined) | -19.5% |  |
| CCOC(=O)CN1C(C(=O)c2ccccc2)=C(OC(=O)C(C)(C)C)c2ccccc2S1(=O)=O | 0.561% |  |
| CCOC(=O)C1=C(c2ccccc2)Nc2ncnn2C1c1ccc(Cl)cc1 (centres undefined) | 0.261% |  |

| Compound | activity change, negative = inhibition | Potency |
| --- | --- | --- |
| CCOC(=O)c1ccc(CSc2nnc3cc(C)c4ccccc4n23)cc1 | 2.03% |  |
| COc1ccc2c(Sc3ccc(C)cc3)c(C(=O)NC(C)c3ccccc3)[nH]c2c1 (centres undefined) | 5.33% |  |
| COc1ccc(CC(=O)Nc2nc3n(n2)C(c2ccccc2)CC(=O)N3)cc1OC (centres undefined) | -29.1% |  |
| COc1cccc(CSc2nc3nc(C)cc(C)n3n2)c1 | 5.94% |  |
| COc1cc(C(=O)NCCc2csc3nc(-c4ccccc4C)nn23)cc(OC)c1OC | -4.46% |  |
| Cc1cccc(OCCCC(=O)Nc2sc3c(c2C(N)=O)CCC(C)C3)c1 (centres undefined) | 0.261% |  |
| COC(=O)/C=C\C(=O)Nc1cccc([N+](=O)[O-])c1 |  | 0.794 µM (active) |
| CC(NC(=O)CCc1cn(Cc2ccccc2Cl)c2ccccc12)c1ccccc1 (centres undefined) | 9.78% |  |
| CCOC(=O)CC1=CC(=O)Nc2ccccc2N1 | 0% |  |
| Cc1cccc(NC(=O)CN2CCCN(S(=O)(=O)c3ccc(Br)s3)CC2)c1 |  | 25.1 µM (active) |
| CCOC(=O)c1c(S(=O)(=O)N2CCCC(C(=O)NCc3ccc(F)cc3)C2)c(C)n(CC)c1C (centres undefined) | 2.19% |  |
| Cc1cccc(-n2ccnc2SCC(=O)Nc2cccc3ccccc23)c1C | -0.262% |  |
| O=S(=O)(Nc1ncccn1)c1ccc(NS(=O)(=O)c2cccc(Cl)c2Cl)cc1 | 1.1% |  |
| N#CC1=C(N)Oc2c(sc3ccccc23)C1c1ccco1 (centres undefined) |  | 31.6 µM (active) |
| Cc1occc1C(=O)N1CCCc2ccccc21 |  | 44.7 µM (active) |
| O=C(CC1N=C2c3ccccc3N=C(SCc3ccc(F)cc3)N2C1=O)NCc1cccs1 (centres undefined) | -1.39% |  |
| CCOc1ccc(/C=C(\C#N)c2nc3ccccc3c(=O)[nH]2)cc1OC | 1.74% |  |
| COc1ccc(S(=O)(=O)NCc2cccn2Cc2cccc(C)c2)cc1Cl | -25% |  |
| COc1cccc(CNC(=O)CCc2nc(-c3ccc(C)cc3)no2)c1 | 18.6% |  |
| COc1c(Cl)cc(C(=O)N(Cc2ccccc2F)C2CCS(=O)(=O)C2)cc1Cl (centres undefined) | 15.1% |  |
| Cc1ccc(N2C(=O)C3C4C=CC(CC4)C3C2=O)cc1Br (centres undefined) | -3.52% |  |
| Cc1cc(C)c2[nH]c(=O)c(C(c3nnnn3Cc3ccc4c(c3)OCO4)N3CCCC3)cc2c1 (centres undefined) |  | 15.8 µM (active) |
| Oc1ccc(-c2nc3ccc(Cl)cn3c2Nc2ccc3c(c2)OCO3)cc1 | -0.513% |  |
| CCCn1c2ccccc2c2cnn(CC(=O)N(CC)c3cc(C)ccc3C)c(=O)c21 | 3.15% |  |

Source: PubChem BioAssay AID485364 (National Center for Advancing Translational Sciences (NCATS), 2010)
